{"source": "PubChem BioAssay AID1347416", "about": "(National Center for Advancing Translational Sciences (NCATS), 2020)", "note": "Out of some 4,100 compounds screened, about 1,600 (39%) were called active. About 25% were inconclusive and are not listed. The list shows a part of the results. Unmarked numbers belong to inactive results. Calls come from the whole dose curve; as a rule, active = well fitted inhibition curve with a large enough effect; inconclusive = small, poorly fitted or top-dose-only effect; inactive = no such curve, though single readings can be large or run the other way. % is set by controls: 0 for no effect and ±100 for the full control effect; potency is the fitted concentration of half-maximal effect."}
{"assay": "qHTS Validation assay for Inhibitors of Plasmodium falciparum Dd2 growth in vitro; note: nearly all actives have a fitted effect of over 70% in size", "conditions": "P. falciparum Dd2 in RBCs, SYBR Green growth, 72 h; series mostly up to 28.7 µM; activity change, negative = inhibition: at the top concentration", "description": "Malaria, a parasitic disease spread to humans through the bite of a Plasmodium infected Anopheles mosquito, continues to be a global health burden affecting millions of people, with an estimated 228 million cases and 405,000 deaths in 2018. Concerns about safety and limitations of current antimalarial treatments strongly emphasize the need to develop new therapeutic options. The scarce number of chemotypes and validated drug targets with efficacy against the liver stage, have hindered development of new antimalarials. To address this, a chemoprophylactic drug discovery effort was conducted through a combined phenotypic high-throughput asexual blood stage and liver stage screen, providing a robust foundation to identify liver-stage active lead chemotypes. Compounds were initially screened against Plasmodium falciparum Dd2 strain parasites using a in vitro SYBRGreen-1 based 72 hr proliferation assay to identify novel chemotypes to advance to liver stage assays. NIH/NCATS Early Translation Branch Assay Submitter (PI): Anton Simeonov Ph.D.\n[…] Assay Protocol: PROTOCOL TABLE (as described by Inglese et al., 2007) SEQUENCE No. (e.g., 1, 2, 3, etc.); PARAMETER (e.g., Cells, Incubation, Reagent, etc.); VALUE; DESCRIPTION SEQUENCE, Parameter, Description 1; Reagent; 3 uL complete malaria growth medium, 1536 TC treated Black clear bottom plate 2; Controls; 23 nL positive control artesunate (300 nM final) to column 1; Neutral control DMSO to columns 2-4 3; Compound; 23 nL of compounds in dose response concentration (29 uM to 0.5 nM final) 4; Reagent; 5 uL malaria infected red blood cells (2.5% hematocrit final, 0.3% parasitemia 5; Time; 72 hours at 37C (5% O2, 5% CO2, 90% N2; 95% Rh) 6; Reagent; 2 uL lysis buffer/SYBRGreen-1, 25 sec shake immediately following dispense 7; Time; ~16 hours at 37C (5% O2, 5% CO2, 90% N2; 95% Rh) 8; Detector; EnVision (PerkinElmer) bottom read at 485/14nm excitation and 535/25 nm emission NOTES (numbers refer to sequence above): 1; Complete Malaria Growth Media: 1X RPMI-1640 w/L-glutamine, 5.5g/L Albumax II, 367 uM Hypoxanthine, 25 mM HEPES, 0.25% Sodium Bicarbonate, 35 uM Gentamicin sulfate 2; Controls were added using the Kalypsis Pintool (Wako USA) equipped with 1536 pinhead 3; Compounds were added in a 7-point, titration with a high final concentration of 29 uM by Pintool from seven inter-plate titrations of library plates and two DMSO control plates at the beginning and end (see Yasgar et al., 2008). 4; Red blood cells infected with Plasmodium falciparum Dd2 parasites were used. 6; Lysis buffer: 20 mM Tris-HCl, 10 mM EDTA, 0.16% Saponin, 1.6% Triton-X, 10X SYBR Green. REFERENCE: Inglese J, Shamu CE, Guy RK. 2007. Reporting data from high-throughput screening of small-molecule libraries. Nat Chem Biol. doi:10.1038/nchembio0807-438 Yasgar A, Shinn P, Jadhav A, Auld D, Michael S, Zheng W, Austin CP, Inglese J, Simeonov A. 2008. Compound Management for Quantitative High-Throughput Screening. J Lab Autom 13:79-89. doi:10.1016/j.jala.2007.12.004"}
{"smiles": "O=C(NC1CCCN(c2cc(-c3ccccc3)[nH]n2)C1)c1cccc(Cl)c1", "note": "(centres undefined)", "activity change, negative = inhibition": "-27.5%"}
{"smiles": "Cc1ccccc1NC(=O)Cn1c(=O)n(-c2ccccc2)c(=O)c2c1cc(C)n2C", "activity change, negative = inhibition": "1.47%"}
{"smiles": "O=C(c1nnc(COc2ccc(OC(F)(F)F)cc2)n1-c1ccccc1)N1CCC[C@@H]1C(c1ccccc1)c1ccccc1", "Potency": "8.41 µM (active)"}
{"smiles": "O=C(NC1=C(Nc2ccc(Cl)cc2)C(=O)c2ccccc2C1=O)c1ccccc1", "Potency": "0.473 µM (active)"}
{"smiles": "COc1ccc(NC(=O)c2nnn(Cc3ccccc3C)c2N)c(OC)c1", "activity change, negative = inhibition": "11.2%"}
{"smiles": "CCc1noc(-c2cccn3c(CNC(=O)Cc4ccc(Cl)cc4)nnc23)n1", "activity change, negative = inhibition": "-12.7%"}
{"smiles": "O=C(Nc1ccc(Nc2ccncc2)cc1)c1ccc(Nc2ccnc3ccc([N+](=O)[O-])cc23)cc1[N+](=O)[O-]", "Potency": "1.33 µM (active)"}
{"smiles": "Cn1nc(-c2nncn2Cc2ccccc2)c2c1CCN(C(=O)c1[nH]nc3c1COc1ccccc1-3)C2", "activity change, negative = inhibition": "-14.9%"}
{"smiles": "COc1ccc(C2=C(Nc3ccc(C)cc3)c3ccccc3C2=O)cc1", "Potency": "4.73 µM (active)"}
{"smiles": "COCC(C)n1c(C)cc(C(=O)CSc2nnc(Nc3ccccc3F)s2)c1C", "note": "(centres undefined)", "Potency": "2.99 µM (active)"}
{"smiles": "COc1ccc(C(=O)N2CCOCC3(CN(Cc4ccccc4)C3)C2)c(OC)n1", "activity change, negative = inhibition": "-10.6% [at 43.1 µM]"}
{"smiles": "Cc1nn2c(c1-c1ccccc1OCc1ccccc1)N(Cc1ccccc1)CCC2", "Potency": "15.3 µM (active)"}
{"smiles": "COc1cccc(NC(=O)N[C@H]2[C@H](O)[C@@H](Oc3ccccc3)[C@@H]3OC[C@H]2O3)c1", "activity change, negative = inhibition": "-19.2% [at 43.1 µM]"}
{"smiles": "CN1C(=O)C2(CCN(C(=O)c3ccn(C(C)(C)C)c3)CC2)c2ccccc21", "activity change, negative = inhibition": "-35.1%"}
{"smiles": "CCN(CC)CCn1c(=N)n(CC(O)COc2ccccc2C)c2ccccc21", "note": "(centres undefined)", "Potency": "3.35 µM (active)"}
{"smiles": "O=C(NNc1ccnc2cc(Cl)ccc12)C1CCCCC1", "Potency": "7.5 µM (active)"}
{"smiles": "CC(=O)N1CCN([C@H]2[C@@H]3OC[C@@H](O3)[C@@H](NC(=O)Nc3ccc(F)cc3)[C@@H]2O)CC1", "activity change, negative = inhibition": "41.4% [at 43.1 µM]"}
{"smiles": "Oc1ccccc1-c1cc(-c2cccnc2)c2cncn2c1", "Potency": "1.72 µM (active)"}
{"smiles": "COc1ccc(CCNC(=O)CCc2cn(Cc3ccc(F)cc3)c3ccccc23)cc1OC", "activity change, negative = inhibition": "-6.47%"}
{"smiles": "CCN1CCN(c2cc(C)c3cc(NC(=O)c4cc(OC)cc(OC)c4)ccc3n2)CC1", "Potency": "3.35 µM (active)"}
{"smiles": "Cc1ccc(Cl)cc1N1CCN(C(=O)c2ccc3c(Cl)c4c(nc3c2)CCCC4)CC1", "activity change, negative = inhibition": "-6.77%"}
{"smiles": "O=C(Nc1ccc(C(=O)OC[C@@H]2CCCN3CCCC[C@H]23)cc1)c1cccc(Br)c1", "Potency": "6.68 µM (active)"}
{"smiles": "CC[C@@]1(O)CCN(C(=O)c2cccc(-c3cccc(OC)c3)c2)C[C@H]1O", "activity change, negative = inhibition": "36.8%"}
{"smiles": "CCOc1ccccc1NC(=O)C1CCN(S(=O)(=O)c2c(C)noc2/C=C/c2ccco2)CC1", "Potency": "15 µM (active)"}
{"smiles": "CC1CCCN(Cc2c(O)ccc3c(=O)c(Oc4ccc(C(C)(C)C)cc4)c(C(F)(F)F)oc23)C1", "note": "(centres undefined)", "Potency": "0.299 µM (active)"}
{"smiles": "Cc1ccc(Cl)cc1NC(=O)c1cc2ccccc2cc1O", "Potency": "1.5 µM (active)"}
{"smiles": "Cc1cc(C)cc(N(CC(=O)NCc2ccc3c(c2)OCO3)C(=O)CCC(=O)Nc2ccccn2)c1", "Potency": "4.22 µM (active)"}
{"smiles": "COc1ccc(NC(=O)c2ccc3c(c2)N(C)C2CCCCN2C3=O)cc1", "note": "(centres undefined)", "activity change, negative = inhibition": "11.3%"}
{"smiles": "COc1ccccc1N1CCN([C@H]2[C@@H]3OC[C@@H](O3)[C@@H](N(CC3CC3)CC3CC3)[C@@H]2O)CC1", "activity change, negative = inhibition": "16.2%"}
{"smiles": "S=c1[nH]cc(-c2ccc(Cl)cc2)n1-c1ccccc1", "activity change, negative = inhibition": "-26.5%"}
{"smiles": "Cc1ccc(C(=O)NC2CCCN(c3cc(-c4ccccc4)[nH]n3)C2)s1", "note": "(centres undefined)", "activity change, negative = inhibition": "1.75%"}
{"smiles": "CCOC(=O)Cn1c(=NC(=O)C2CC2)sc2c(C)cc(C)cc21", "activity change, negative = inhibition": "-25.1%"}
{"smiles": "CCCCn1c2ccccc2c2nnc(SCC(=O)Nc3ccc(NC(C)=O)cc3)nc21", "activity change, negative = inhibition": "9.73%"}
{"smiles": "O=C(NCCCNc1ccnc2cc(Cl)ccc12)c1ccccc1F", "Potency": "0.842 µM (active)"}
{"smiles": "CNC(=O)N1CCC(C2CCN(S(=O)(=O)c3cccc(C#N)c3)C2)CC1", "note": "(centres undefined)", "activity change, negative = inhibition": "3.64%"}
{"smiles": "Cn1cc(C(=O)N2CCN(c3ccccc3)CC2)c(=O)c2cc(S(=O)(=O)N3CCCC3)ccc21", "activity change, negative = inhibition": "16.1%"}
{"smiles": "COc1cc(SC)ccc1C(=O)Nc1nc2ccccc2[nH]1", "activity change, negative = inhibition": "-19.7%"}
{"smiles": "CCN(CC)C(=O)[C@@H](C)C1CC[C@@]2(C)CC[C@H](NC(=O)COc3ccccc3)[C@@H](C)[C@@H]2[C@H]1O", "note": "(some centres undefined)", "activity change, negative = inhibition": "1.65%"}
{"smiles": "COc1ccc(-n2c(-c3ccc(Br)cc3)c[n+]3c2CCc2ccccc2-3)cc1", "Potency": "4.22 µM (active)"}
{"smiles": "Cn1cc(-c2cccc(CO)c2)c2nc(COc3ccc(Cl)cc3)cn2c1=O", "activity change, negative = inhibition": "-17.2% [at 43.1 µM]"}
{"smiles": "N#CC(=C1CCCC1)c1nc(-c2ccccc2O)cs1", "Potency": "9.44 µM (active)"}
{"smiles": "CN(CC1CCOCC1)S(=O)(=O)c1ccc(F)c(Cl)c1", "activity change, negative = inhibition": "28.6%"}
{"smiles": "Cc1cnc(CC2CCCN(S(=O)(=O)c3ccccc3)C2)n1CC1CC1", "note": "(centres undefined)", "Potency": "6.68 µM (active)"}
{"smiles": "O=C1NC2(CCN(Cc3ccc(C(F)(F)F)cc3)CC2)COc2ccccc21", "Potency": "8.41 µM (active)"}
{"smiles": "Cc1nc(-c2cccc(Cl)c2)n(CC(=O)Nc2ccc(C(F)(F)F)cc2)c(=O)c1CCO", "Potency": "13.3 µM (active)"}
{"smiles": "O=C(NC1CC1)c1ccccc1OCC1CCCN(Cc2cccc3[nH]ccc23)C1", "note": "(centres undefined)", "Potency": "5.96 µM (active)"}
{"smiles": "COc1cc(NC(=O)Cn2c(N(C)Cc3ccccc3)nc(C)cc2=O)cc(OC)c1", "activity change, negative = inhibition": "-19.9%"}
{"smiles": "Fc1ccc(CN2CC[C@H](c3nc4ccc(C(F)(F)F)cc4[nH]3)C2)cc1F", "activity change, negative = inhibition": "-9.52% [at 43.1 µM]"}
{"smiles": "CN1CCN(C(=O)c2ccc3c(c2)N(Cc2ccc(C(F)(F)F)cc2)C(=O)c2ccccc2S3)CC1", "Potency": "0.531 µM (active)"}
